Source: PubChem BioAssay (National Center for Advancing Translational Sciences (NCATS))
Only a selection was taken, and hits are over-represented in it overall.
Pf Dd2 inh = inhibitors of Plasmodium falciparum Dd2 growth | Potency, µM (titrated, usually from 28.9 µM), usual class: inhibitors | actives 4.3% (n = 120,000) | P. falciparum Dd2 growth, SYBR Green, 72 h; active means well fitted inhibition curve with a large enough effect; further: nearly all actives have a fitted effect of over 65% in size
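Infected erythrocytes (Dd2, 0.3% parasitemia, 2.5% hematocrit final) are added to compound in RPMI-1640/Albumax II medium, grown 72 h at 37C in low oxygen, then lysed with saponin/Triton-X containing SYBR Green and read by fluorescence.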
Each line names hits and unclear results; the compound was inactive in the other large screens.

O=C(Cn1nc2c(cc1=O)CCCCC2)NCc1ccc(F)cc1	none
CCN(CCN(C)C)C(=O)c1coc(COc2ccc3sc(C)nc3c2)n1	none
N#Cc1ccc(CN2CC[C@H](c3nnc(Cc4ccccc4)o3)C2)cc1	none
O=C(CCc1ccc(O)cc1)N[C@H]1CC[C@H](Nc2nccc(-c3cccnc3)n2)C1	Pf Dd2 inh 11µM
COc1ccc(NC(=O)c2c(NCc3cccc(OC)c3)sc3c2CCCC3)cc1	Pf Dd2 inh 10µM
COc1cccc(-c2cc(CC3(O)CCN(c4nnc(C)o4)CC3)on2)c1	none
CC(=O)c1ccc(NC(=O)c2cc3sccc3n2Cc2ccc(F)cc2)cc1	none
CN(C)C(=O)C1CN(C(=O)c2ccncc2)CC12CCOCC2 (stereo not drawn)	none
COc1ccc(Cl)cc1NC(=O)Cn1nc(C(F)(F)F)c2c1CCCC2	none
CCOc1ccc(CN(CCc2ccc3c(c2)OCO3)Cc2cccc(Br)c2)cc1	none
Cc1nn2c(c1-c1ccccc1Oc1ccccc1)N(Cc1cccc(C#N)c1)CCC2	none
CC(C)CNC(=O)C1(CCO)CCN(c2ncccn2)C1 (stereo not drawn)	none
O=C(c1cc(-c2ccccc2)n[nH]1)N1CCc2c(nc(-c3ccc(F)cc3)[nH]c2=O)C1	none
Cc1nn(-c2cccc(Br)c2)c(C)c1[C@@H]1C=C[C@@H](NS(C)(=O)=O)C1	none
Cc1ccc(NC(=O)CN2C(=O)NC3(CCCCC3)C2=O)c(C)c1	none
CCc1nnc(SCc2nc(-c3ccc(OC)c(OC)c3)oc2C)c2cc3sc(C)cc3n12	none
O=C(Nc1sc2c(c1C(=O)N1CCCCC1)CCCC2)c1ccccc1Cl	none
CC(C)(CC(=O)O)CC(=O)N1CC[C@H]2NC(=O)N(c3ccccc3)C(=O)[C@H]21	none
CN(Cc1cccc2ccccc12)C1CCCc2ccccc21 (stereo not drawn)	Pf Dd2 inh 11.2µM
COCc1nc(C2CCCN(C(=O)c3ccnn3C)C2)no1 (stereo not drawn)	none
O=C1CC(c2ccccc2)N(C(=O)CNC(=O)c2nccc3ccccc23)CCCCCCN1 (stereo not drawn)	Pf Dd2 inh 0.355µM
Cc1noc(-c2cn(C3CCN(C(=O)c4ccc5c(c4)OCO5)C3)nn2)n1 (stereo not drawn)	none
CN(C/C=C/c1ccccc1)c1cc(C2CC(O)C2)nc(N)n1 (stereo not drawn)	none
O=C(c1nc(-c2ccc(Cl)nc2)c2cnccn12)N1CCN(c2ncccn2)CC1	none
CCCn1c(C)cnc1C1CCN(C(=O)NC)C1 (stereo not drawn)	none
Cn1cccc1CN1CCC(N2CC(OCC3CC3)C23CCCCC3)CC1 (stereo not drawn)	Pf Dd2 inh 0.63µM
Cc1sc(-n2cccc2)c(C(C)NC(=O)Nc2ccccc2Cl)c1C (stereo not drawn)	Pf Dd2 inh 5.62µM
CC1(C)[C@H](Cc2cc(CO)on2)C[C@@H]1NC(=O)c1ccco1	none
COc1ccc(NC(=O)c2nc(-c3ccc(C)cc3)n3c2CCCCC3)c(OC)c1	none
N#Cc1ccccc1CN1CCCC12Cc1ccccc1CNC2=O (stereo not drawn)	none
O=c1oc2c3c(ccc2c2ccccc12)OCN(Cc1ccccc1Cl)C3	Pf Dd2 inh 5.6µM
Cc1cccc(C)c1-c1nc(C(=O)NCc2ccc3c(c2)OCO3)n2ccccc12	none
CCCN(CC1CCOC1)S(=O)(=O)c1cccc(C(F)(F)F)c1 (stereo not drawn)	none
CNC(=O)[C@@H]1C[C@H](Oc2cccnc2)CN1C(=O)c1cc(-c2ccc(F)cc2)n[nH]1	none
COc1ccc(-c2nc(C3CC(=O)N(C4CCCCC4)C3)no2)cc1 (stereo not drawn)	none
COC(=O)[C@H](NC(=O)[C@@H]1C[C@H](NC(=O)Nc2ccc(OC)cc2)CN1C(=O)CSC)C(C)C	none
O=C(NCCC1=CCCCC1)c1ccc2c(c1)N(Cc1ccccc1F)C(=O)c1ccccc1S2=O (stereo not drawn)	Pf Dd2 inh 13µM
CN1C[C@@H](NC(=O)CC(C)(C)CC(=O)O)C[C@H]1c1nc(-c2ccc3c(c2)OCO3)no1	none
COc1ccc(-c2cc(-c3cccnc3)c3cncn3c2)cc1OC	Pf Dd2 inh 10µM
O=C1CO[C@H]2CN(Cc3ccc(F)c(F)c3)C[C@H]2N1Cc1ccccn1	none
O=C(c1ccccn1)N1CCC(Cc2nc(-c3ccccc3)n[nH]2)C1 (stereo not drawn)	none
COc1ccc(OC)c(C(=O)CN2C(=O)N(c3cc(C)cc(C)c3)S(=O)(=O)c3ccccc32)c1	Pf Dd2 inh 10µM
COc1ccc(C2C=C(c3ccccc3)Nc3nc(NS(=O)(=O)c4ccc(Cl)cc4)nn32)cc1 (stereo not drawn)	none
CCC1(CO)CCCN(CCCOc2ccc(C(N)=O)cc2)C1 (stereo not drawn)	none
Cn1ccnc1CN[C@@H]1CO[C@H](CNC(=O)CC(C)(C)C)[C@H]1O	none
CCNC(=O)N[C@@H]1C=C[C@@H](c2c(C)nn(-c3ccc(OC)cc3)c2C)C1	Pf Dd2 inh 10µM
CCOC(=O)CC1c2cc(OCC)c(OCC)cc2CCN1C(=O)Nc1cccc(Cl)c1 (stereo not drawn)	none
COc1ccc(-c2cc(N3CCCC(NC(=O)Cc4ccsc4)C3)n[nH]2)cc1 (stereo not drawn)	none
Cc1ccc(-c2nc(CNC(=O)[C@@H]3CCC[C@H](N)C3)[nH]c2-c2ccccn2)cc1	Pf Dd2 inh 10µM
O=C(c1ccccc1)N1CCC(Cc2nc(-c3ccncc3)n[nH]2)CC1	Pf Dd2 inh 1.26µM
Cc1cc(C)c2c(CC(=O)N3C[C@@H]4CCN(C)C[C@]4(C(=O)O)C3)coc2c1	none
CC(C)(C)NC(=O)N1CCCC(c2nc(CCOc3ccc(F)cc3)no2)C1 (stereo not drawn)	none
C=CCNC(=O)CCc1ccc2c(c1)CN(C(=O)NCC)CCO2	none
Cc1ccc(NC(=O)C2N(C(C)C)C(=O)C23CCCC3)cc1 (stereo not drawn)	none
COc1ccc(-c2nc3ccccc3o2)cc1NC(=O)COc1cc(C)cc(C)c1	none
CCc1ccc2oc(C(=O)Nc3nc(-c4ccccc4)ns3)c(C)c2c1	none
COc1cccc(-c2cn3c(n2)N(C(=O)C2CCCO2)CCC3)c1 (stereo not drawn)	none
CCOC(=O)c1noc2ncnc(Nc3cccc(C(F)(F)F)c3)c12	none
CN1CC(=O)N(C2CCNC2)Cc2c(NCC(C)(C)C)ncnc21 (stereo not drawn)	none
CCOc1ccc(CCNC(=O)c2ccc(C)c(-n3c(C)nc4cccnc43)c2)cc1OCC	none
O=C1N(c2ccccc2)CCOC12CCN([S+](=O)([O-])c1cccnc1)CC2	none
COc1cccc(CNC(=O)[C@@H]2C[C@@H](O)CN2C2CCN(C(=O)c3cccnc3)CC2)c1	none
CCCC1c2nccn2CCCN1C(=O)c1ccc(OC)nc1OC (stereo not drawn)	none
Cc1cccc(/C=C/c2onc(C)c2S(=O)(=O)N2CCC(C(=O)N3CCC(C)CC3)CC2)c1	none
O=C1COc2ccc(-c3ccsc3)nc2CN1Cc1ccc(C(F)(F)F)cc1	Pf Dd2 inh 7.94µM
COCCN1C(=O)c2cccn2CC1CNC(=O)c1n[nH]c2ccccc12 (stereo not drawn)	none
O=C(NCc1ccc(F)cc1)N1C[C@@H](CN2CCOCC2)[C@@H](CO)C1	none
COCCn1c(=O)n([C@H]2CCCN(C(=O)c3cnccn3)C2)c2ncccc21	none
